Experimental data taken from PubChem BioAssay (Tox21).
Records with an inconclusive call do not appear. Where a call stands in place of a potency, no number is given. Active and inactive are the calls of the source. Unless noted, calls come from the whole dose curve; as a rule, active = well fitted curve in the direction sought with a large enough effect in the repeat runs; inconclusive = weak or mixed curves; inactive = no such curve, though single readings can be large; an effect the other way counts as inactive or inconclusive.

What was measured:
[1] = molecular target: Aryl hydrocarbon receptor (Homo sapiens) (UniProt P35869); test: qHTS assay to identify small molecule that activate the aryl hydrocarbon receptor (AhR) signaling pathway (AID 743085); note: nearly all actives have a fitted effect of over 15% in size; note: potency is the fitted concentration of half-maximal effect;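 for activation: HG2L7.5c1 human HepG2 liver cells with stably integrated DRE-driven firefly reporter; series mostly up to about 70 µM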
How it was run: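 Steps: seed HepG2-AhR-luc cells; allow 5 h at 37C; pin-transfer test compound or vehicle; incubate 24 h at 37C; add viability dye (30 min, 37C) and read fluorescence; add luciferase substrate (30 min, RT) and read luminescence.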

[2] = qHTS assay to identify small molecule that activate the aryl hydrocarbon receptor (AhR) signaling pathway - cell viability counter screen (AID 743086);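 note: HepG2 liver cells carrying the AhR DRE luciferase reporter; series mostly up to about 70 µM; nearly all actives have a fitted effect of over 45% in size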
How it was run: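 HepG2-AhR-luc (HG2L7.5c1) cells, 4000/well, treated 24 h at 37 C with compound; viability measured as CellTiter-Fluor fluorescence after 30 min in the same wells as the luciferase read.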

[3] = molecular target: Peroxisome proliferator-activated receptor gamma (Homo sapiens) (UniProt P37231); test: qHTS assay to identify small molecule antagonists of the peroxisome proliferator-activated receptor gamma (PPARg) signaling pathway (AID 743191; calls by dose curve; note: nearly all actives have a fitted effect of over 30% in size; note: potency is the fitted concentration of half-maximal effect)
How it was run: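 GeneBLAzer PPARg UAS-bla HEK293H cells, 5 h post-plating, exposed to compounds 17 h at 37C. LiveBLAzer B/G FRET substrate added for 1 h at room temperature; beta-lactamase reporter read by fluorescence intensity.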

[4] = qHTS assay to identify small molecule antagonists of the peroxisome proliferator-activated receptor gamma (PPARg) signaling pathway - cell viability counter screen (AID 743194); note: nearly all actives have a fitted effect of over 55% in size
How it was run: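 Cytotoxicity counter screen in PPARg-bla HEK293H cells, same wells as reporter assay. Compounds plus 50 nM rosiglitazone (final) for 17 h at 37 C, then viability read by CellTiter-Glo luminescence.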

[5] = qHTS assay for small molecule activators of the heat shock response signaling pathway - cell viability counter screen (AID 743209); note: nearly all actives have a fitted effect of over 50% in size
How it was run: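 Cytotoxicity counter screen run in parallel with the HSE beta-lactamase reporter, using the same wells. HeLa HSE-bla cells received compound for 5 h at 37 C; ATP-based CellTiter-Glo luminescence was measured after 30 min at room temperature.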

[6] = qHTS assay for small molecule activators of the heat shock response signaling pathway (AID 743210; active = well fitted activation curve with a large enough effect in the signal ratio in the repeat runs, with a control signal flat, not every such curve was filed as active; the % refers to the signal ratio;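 note: HeLa cells with beta-lactamase reporter driven by heat shock elements; series mostly up to about 63 µM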)
How it was run: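 Following overnight attachment, HSE-bla HeLa cells received test compounds for 5 h at 37 C; beta-lactamase activity was then detected via FRET substrate fluorescence.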

[7] = qHTS assay to identify small molecule agonists of the peroxisome proliferator-activated receptor delta (PPARd) signaling pathway - cell viability counter screen (AID 743211); note: nearly all actives have a fitted effect of over 55% in size
How it was run: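 Viability of GeneBLAzer PPARd UAS-bla HEK293H cells was assessed after 17 h compound incubation at 37C, using CellTiter-Glo reagent added after the reporter read and luminescence recorded 30 min later.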

[8] = molecular target: Peroxisome proliferator-activated receptor delta (Homo sapiens) (UniProt Q03181); test: qHTS assay to identify small molecule agonists of the peroxisome proliferator-activated receptor delta (PPARd) signaling pathway (AID 743212; calls by dose curve)
How it was run: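 Tox21 library screened in GeneBLAzer PPARd UAS-bla HEK293H cells. After compound treatment at 37 C, a FRET-based beta-lactamase substrate was applied for 2 h and fluorescence recorded.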

[9] = qHTS assay to identify small molecule antagonists of the peroxisome proliferator-activated receptor delta (PPARd) signaling pathway - cell viability counter screen (AID 743213); note: nearly all actives have a fitted effect of over 50% in size
How it was run: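 PPARd-bla HEK293H cells were treated with compounds plus agonist L165041 (300 nM final) for 17 h at 37 C. Viability was then read in the same wells by CellTiter-Glo luminescence after 30 min at room temperature.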

[10] = molecular target: Peroxisome proliferator-activated receptor delta (Homo sapiens) (UniProt Q03181); test: qHTS assay to identify small molecule antagonists of the peroxisome proliferator-activated receptor delta (PPARd) signaling pathway (AID 743215; active = well fitted inhibition curve with a large enough effect in the signal ratio in the repeat runs, not every such curve was filed as active; the % refers to the signal ratio;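 note: cells stimulated with agonist L165041 at 300 nM final during compound exposure; series mostly up to about 62 µM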)
How it was run: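 Cells: HEK293H with a UAS-driven beta-lactamase reporter responsive to PPARd. Compounds were co-added with L165041 (300 nM, final) and incubated 17 h at 37 C before a 2 h room-temperature FRET substrate step and fluorescence reading.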

[11] = qHTS assay to identify small molecule agonists of the farnesoid-X-receptor (FXR) signaling pathway - cell viability counter screen (AID 743218); note: nearly all actives have a fitted effect of over 45% in size
How it was run: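 Cells were seeded, left 5 h at 37 C and 5% CO2, then dosed with compound in DMSO for 16 h. After the beta-lactamase FRET read, CellTiter-Glo was added and luminescence measured 30 min later.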

[12] = qHTS assay to identify small molecule antagonists of the farnesoid-X-receptor (FXR) signaling pathway - cell viability counter screen (AID 743221; active = well fitted cell-killing curve with a large enough effect in the repeat runs, not every such curve was filed as active; note: nearly all actives have a fitted effect of over 50% in size)
How it was run: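 Quantitative HTS of the Tox21 10K library run in parallel with the beta-lactamase reporter read. HEK 293T cells carrying a UAS-driven bla reporter got compound and 50 uM CDCA (final) for 16 h; ATP-based luminescence followed.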

[13] = qHTS assay for small molecule agonists of the antioxidant response element (ARE) signaling pathway - cell viability counter screen (AID 743203; calls by dose curve; note: nearly all actives have a fitted effect of over 55% in size)
How it was run: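 Cytotoxicity was tested in parallel with the ARE reporter screen. ARE-bla HepG2 cells were exposed to compounds for 16 hrs, and viability was taken from CellTiter-Glo luminescence.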

[14] = molecular target: Bile acid receptor (Homo sapiens) (UniProt Q96RI1); test: qHTS assay to identify small molecule agonists of the farnesoid-X-receptor (FXR) signaling pathway (AID 743220; active = well fitted activation curve with a large enough effect in the signal ratio in the repeat runs, not every such curve was filed as active; the % refers to the signal ratio)
How it was run: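 FXR-UAS-bla HEK 293T cells carrying a UAS-driven beta-lactamase reporter were plated for 5 h at 37C/5% CO2, then exposed to DMSO-dissolved Tox21 10K compounds for 16 h at 37C. A LiveBLAzer B/G FRET substrate was loaded for 2 h at room temperature before fluorescence reading.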

[15] = qHTS assay to identify aromatase inhibitors - cell viability counter screen (AID 743084);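 note: cells stimulated with testosterone during compound exposure; nearly all actives have a fitted effect of over 55% in size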
[16] = molecular target: Vitamin D3 receptor (Homo sapiens) (UniProt P11473); test: qHTS assay to identify small molecule agonists of the vitamin D receptor (VDR) signaling pathway (AID 743222; calls by dose curve)
How it was run: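 Cells carrying a VDR-driven beta-lactamase reporter are seeded at 2,000 per well and rested 4 h. Compounds in DMSO are added for 16 h at 37C, and FRET substrate fluorescence is measured after 2 h at room temperature.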

[17] = qHTS assay for small molecule agonists of the antioxidant response element (ARE) signaling pathway (AID 743202; active = well fitted activation curve with a large enough effect in the signal ratio in the repeat runs, not every such curve was filed as active; the % refers to the signal ratio; note: potency is the fitted concentration of half-maximal effect)
How it was run: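 HepG2 ARE-bla cells; 16 h treatment at 37 C; FRET-based beta-lactamase fluorescence read after 2 h substrate incubation at room temperature.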

[18] = molecular target: Bile acid receptor (Homo sapiens) (UniProt Q96RI1); test: qHTS assay to identify small molecule antagonists of the farnesoid-X-receptor (FXR) signaling pathway (AID 743217; active = well fitted inhibition curve with a large enough effect in the signal ratio in the repeat runs, not every such curve was filed as active; the % refers to the signal ratio)
How it was run: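 Cells carrying a UAS-driven beta-lactamase reporter (GeneBLAzer FXR-UAS-bla HEK 293T) were plated and rested 5 h at 37 °C. Compounds in DMSO were added alongside chenodeoxycholic acid agonist at 50 uM final and left 16 h at 37 °C before FRET substrate readout.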

[19] = molecular target: Peroxisome proliferator-activated receptor gamma (Homo sapiens) (UniProt P37231); test: qHTS assay to identify small molecule agonists of the peroxisome proliferator-activated receptor gamma (PPARg) signaling pathway (AID 743094; active = well fitted activation curve with a large enough effect in the signal ratio in the repeat runs, not every such curve was filed as active; the % refers to the signal ratio)
How it was run: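 Cells from the PPARg UAS-bla HEK293H line are plated and incubated 5 h at 37C. Compounds in DMSO are pinned in and left 17 h at 37C. LiveBLAzer B/G substrate is then added for 1 h at room temperature before fluorescence is measured.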

[20] = molecular target: Vitamin D3 receptor (Homo sapiens) (UniProt P11473); test: qHTS assay to identify small molecule antagonists of the vitamin D receptor (VDR) signaling pathway (AID 743223; active = well fitted inhibition curve with a large enough effect in the signal ratio in the repeat runs, not every such curve was filed as active; the % refers to the signal ratio; note: potency is the fitted concentration of half-maximal effect)
How it was run: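 Fluorescence from LiveBLAzer B/G FRET substrate, read after 2 h at room temperature, reflects beta-lactamase reporter activity in VDR-bla cells treated 16 h at 37C with compounds and agonist 1alpha,25-dihydroxyvitamin D3 (3 nM final).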

Peroxisome proliferator-activated receptor delta (Homo sapiens), sequence (Q03181 whole entry, looked up): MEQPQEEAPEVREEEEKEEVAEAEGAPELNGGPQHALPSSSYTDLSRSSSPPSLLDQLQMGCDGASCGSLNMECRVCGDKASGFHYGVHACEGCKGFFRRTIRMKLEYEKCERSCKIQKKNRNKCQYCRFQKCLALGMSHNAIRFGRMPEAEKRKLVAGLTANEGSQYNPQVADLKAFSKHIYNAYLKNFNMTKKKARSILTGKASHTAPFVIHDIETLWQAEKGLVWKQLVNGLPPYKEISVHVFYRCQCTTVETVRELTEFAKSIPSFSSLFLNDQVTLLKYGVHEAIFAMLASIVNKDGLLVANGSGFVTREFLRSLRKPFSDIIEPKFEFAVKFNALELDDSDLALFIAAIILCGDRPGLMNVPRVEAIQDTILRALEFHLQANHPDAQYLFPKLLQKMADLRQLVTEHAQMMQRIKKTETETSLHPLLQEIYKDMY
Vitamin D3 receptor (Homo sapiens), sequence (P11473 whole entry, looked up): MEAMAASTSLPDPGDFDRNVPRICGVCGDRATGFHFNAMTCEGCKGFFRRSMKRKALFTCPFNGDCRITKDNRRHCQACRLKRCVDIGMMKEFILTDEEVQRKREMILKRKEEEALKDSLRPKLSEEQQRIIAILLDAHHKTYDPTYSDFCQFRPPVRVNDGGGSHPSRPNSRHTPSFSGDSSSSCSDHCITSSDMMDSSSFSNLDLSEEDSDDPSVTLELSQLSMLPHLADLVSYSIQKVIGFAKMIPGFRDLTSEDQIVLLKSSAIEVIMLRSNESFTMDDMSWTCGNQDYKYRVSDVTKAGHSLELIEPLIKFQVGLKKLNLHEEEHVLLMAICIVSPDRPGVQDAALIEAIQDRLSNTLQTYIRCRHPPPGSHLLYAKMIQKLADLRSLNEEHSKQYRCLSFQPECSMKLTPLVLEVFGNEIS
Bile acid receptor (Homo sapiens), sequence (Q96RI1 whole entry, looked up): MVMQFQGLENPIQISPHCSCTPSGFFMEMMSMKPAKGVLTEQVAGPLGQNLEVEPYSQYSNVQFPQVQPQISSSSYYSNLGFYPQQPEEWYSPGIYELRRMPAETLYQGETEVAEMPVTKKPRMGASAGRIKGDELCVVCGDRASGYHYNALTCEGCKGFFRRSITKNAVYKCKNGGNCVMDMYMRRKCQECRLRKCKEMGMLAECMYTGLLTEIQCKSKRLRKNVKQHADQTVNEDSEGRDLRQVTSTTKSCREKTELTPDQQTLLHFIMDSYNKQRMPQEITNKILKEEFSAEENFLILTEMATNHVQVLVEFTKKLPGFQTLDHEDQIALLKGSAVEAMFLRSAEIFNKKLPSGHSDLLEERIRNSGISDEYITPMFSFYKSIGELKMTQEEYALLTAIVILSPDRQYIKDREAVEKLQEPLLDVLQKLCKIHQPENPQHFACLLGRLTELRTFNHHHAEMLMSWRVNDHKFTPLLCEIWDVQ
Peroxisome proliferator-activated receptor gamma (Homo sapiens), sequence (P37231 whole entry, looked up): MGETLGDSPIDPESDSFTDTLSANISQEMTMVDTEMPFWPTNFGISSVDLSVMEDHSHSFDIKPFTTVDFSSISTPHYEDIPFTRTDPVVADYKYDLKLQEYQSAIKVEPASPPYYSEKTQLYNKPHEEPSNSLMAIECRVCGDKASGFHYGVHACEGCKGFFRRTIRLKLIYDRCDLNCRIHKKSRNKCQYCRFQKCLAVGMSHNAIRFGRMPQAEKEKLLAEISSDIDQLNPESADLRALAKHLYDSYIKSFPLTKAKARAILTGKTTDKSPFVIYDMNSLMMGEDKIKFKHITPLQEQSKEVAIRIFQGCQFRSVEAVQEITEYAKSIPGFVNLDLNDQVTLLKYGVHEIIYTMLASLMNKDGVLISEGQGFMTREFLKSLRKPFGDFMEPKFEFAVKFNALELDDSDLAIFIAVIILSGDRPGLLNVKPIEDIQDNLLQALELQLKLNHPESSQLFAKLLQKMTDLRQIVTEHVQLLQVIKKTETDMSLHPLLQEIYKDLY
Aryl hydrocarbon receptor (Homo sapiens), sequence (P35869 whole entry, looked up): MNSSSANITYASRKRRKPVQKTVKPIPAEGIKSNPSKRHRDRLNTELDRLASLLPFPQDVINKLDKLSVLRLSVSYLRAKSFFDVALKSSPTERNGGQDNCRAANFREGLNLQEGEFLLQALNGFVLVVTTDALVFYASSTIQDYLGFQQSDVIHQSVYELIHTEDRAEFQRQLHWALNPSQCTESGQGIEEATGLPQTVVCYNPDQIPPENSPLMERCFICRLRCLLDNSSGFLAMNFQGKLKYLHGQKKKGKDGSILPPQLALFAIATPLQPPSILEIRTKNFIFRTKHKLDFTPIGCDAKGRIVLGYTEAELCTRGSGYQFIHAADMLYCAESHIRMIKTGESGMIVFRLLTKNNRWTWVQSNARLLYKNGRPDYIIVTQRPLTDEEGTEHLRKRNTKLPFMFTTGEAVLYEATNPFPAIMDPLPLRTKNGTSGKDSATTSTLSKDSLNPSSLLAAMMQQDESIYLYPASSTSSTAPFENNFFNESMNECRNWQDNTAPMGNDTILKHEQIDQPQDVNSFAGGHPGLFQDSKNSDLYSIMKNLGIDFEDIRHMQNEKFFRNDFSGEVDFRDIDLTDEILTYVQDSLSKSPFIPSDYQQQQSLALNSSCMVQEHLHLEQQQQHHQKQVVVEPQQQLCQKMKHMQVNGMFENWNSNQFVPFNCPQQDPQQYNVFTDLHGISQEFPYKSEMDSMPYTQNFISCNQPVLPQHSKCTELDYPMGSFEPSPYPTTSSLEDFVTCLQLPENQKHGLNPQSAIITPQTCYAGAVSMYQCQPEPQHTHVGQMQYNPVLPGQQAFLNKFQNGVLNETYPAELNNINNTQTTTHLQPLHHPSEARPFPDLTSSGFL

| SMILES | Potency [1] | Potency [2] | Potency [3] | Potency [4] | Potency [5] | Potency [6] | Potency [7] | Potency [8] | Potency [9] | Potency [10] | Potency [11] | Potency [12] | Potency [13] | Potency [14] | Potency [15] | Potency [16] | Potency [17] | Potency [18] | Potency [19] | Potency [20] |
| --- | --- | --- | --- | --- | --- | --- | --- | --- | --- | --- | --- | --- | --- | --- | --- | --- | --- | --- | --- | --- |
| CC[C@]1(O)C[C@H]2CN(CCc3c([nH]c4ccccc34)[C@@](C(=O)OC)(c3cc4c(cc3OC)N(C=O)[C@H]3[C@@](O)(C(=O)OC)[C@H](OC(C)=O)[C@]5(CC)C=CCN6CC[C@]43[C@@H]65)C2)C1 | inactive | inactive | inactive | inactive | inactive | inactive | inactive | inactive | inactive | inactive | inactive | inactive | – | – | – | – | – | – | – | – |
| C/C=C\C/C=C/CCCCCCCCOC(C)=O | inactive | inactive | – | inactive | inactive | – | inactive | inactive | inactive | – | – | inactive | inactive | inactive | – | – | – | – | – | – |
| CCCCC(CC)COP(=O)(O)O (stereo not given) | – | – | – | inactive | inactive | inactive | inactive | – | inactive | – | inactive | – | – | inactive | inactive | inactive | – | – | – | – |
| CCCCCCCC/C=C\CCCCCCCCCCCC(=O)O | – | inactive | – | inactive | inactive | inactive | – | inactive | inactive | inactive | inactive | inactive | – | inactive | inactive | – | inactive | inactive | – | – |
| C=CC(=O)OCC1CC2CC1C1CCC(COC(=O)C=C)C21 (stereo not given) | – | – | – | – | – | – | inactive | – | – | – | inactive | – | inactive | – | inactive | inactive | – | – | inactive | – |
| O=c1c(O)c(-c2ccc(O)cc2)oc2cc(O)cc(O)c12 | – | inactive | – | inactive | inactive | inactive | inactive | – | inactive | – | – | inactive | inactive | inactive | inactive | – | inactive | – | – | – |
| O=C1c2ccccc2C(=O)C1(O)O | 61.4 µM (active) | inactive | inactive | inactive | inactive | – | inactive | – | inactive | – | inactive | inactive | – | – | – | inactive | inactive | – | inactive | inactive |
| Oc1c(I)cc(I)c2cccnc12 | – | inactive | 18.8 µM (active) | – | inactive | inactive | inactive | inactive | inactive | – | inactive | inactive | – | – | inactive | inactive | – | inactive | – | 21.3 µM (active) |
| O=[N+]([O-])c1ccc(O/N=C/c2cc(Br)c(O)c(Br)c2)c([N+](=O)[O-])c1 | – | inactive | 19.4 µM (active) | – | inactive | – | – | – | – | – | inactive | – | – | inactive | inactive | inactive | 8.59 µM (active) | inactive | inactive | inactive |
| C=C1CCC2CC1C2(C)C (stereo not given) | – | – | – | inactive | inactive | inactive | inactive | inactive | – | – | inactive | inactive | inactive | – | inactive | inactive | inactive | – | inactive | inactive |
| c1ccc(C[n+]2cccc3ccccc32)cc1 | – | inactive | inactive | – | inactive | inactive | inactive | – | inactive | inactive | inactive | inactive | – | inactive | inactive | inactive | – | inactive | inactive | – |
